# TrxR1 substrate = is turned over as a substrate by rat TrxR1. purified TrxR1 substrate turnover, NADPH consumption readout. Potency, µM (doses to about 114 µM), without a hit: at the top dose activity change, negative = substrate turnover. O89049. 390,000 compounds, 0.01% hits; further: potency means the concentration at half of the fitted maximal effect; nearly all actives have a fitted effect of over 50% in size
# Target sequence (O89049 whole entry, looked up): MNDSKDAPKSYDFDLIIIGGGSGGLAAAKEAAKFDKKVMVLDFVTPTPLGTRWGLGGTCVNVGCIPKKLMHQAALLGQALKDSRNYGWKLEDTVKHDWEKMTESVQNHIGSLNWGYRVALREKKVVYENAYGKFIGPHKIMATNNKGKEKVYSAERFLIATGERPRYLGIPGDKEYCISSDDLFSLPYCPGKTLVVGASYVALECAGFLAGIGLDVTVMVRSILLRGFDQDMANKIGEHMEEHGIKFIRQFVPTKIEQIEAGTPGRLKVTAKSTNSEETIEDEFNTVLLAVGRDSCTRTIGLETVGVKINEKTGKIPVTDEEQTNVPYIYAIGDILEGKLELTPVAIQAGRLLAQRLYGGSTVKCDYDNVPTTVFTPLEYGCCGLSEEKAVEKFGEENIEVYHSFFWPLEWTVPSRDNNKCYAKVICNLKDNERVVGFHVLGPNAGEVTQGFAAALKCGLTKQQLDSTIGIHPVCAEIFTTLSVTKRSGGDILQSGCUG
#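 Rat TrxR1, dispensed at 90 nM, was prereduced with 400 uM NADPH (final) for 5 min at ~22 deg C, then incubated with compound 15 min before 400 uM selenite. A first-read NADPH fluorescence drop versus no-compound background flagged substrates.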
# Giardia kill = kills Giardia lamblia; Giardia lamblia trophozoite viability; activity change, % at 7.66 µM, hits read low; AID 540267; 340,000 compounds, 0.15% hits; in the data active means activity change below about -80%; inconclusive means between about -30% and that limit;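 further: parasites exposed to compound for two days anaerobically before the ATP read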
#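 Trophozoite viability was measured as ATP-dependent luminescence, read 15-30 min after reagent addition. Before that, parasites at 100 cells/well were exposed to compounds for 48 h, anaerobically, at 37 deg C.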
# GALK inh = galactokinase (human) inhibition; P51570; Purified GALK, Kinase-Glo residual ATP luminescence; Potency, µM (doses to about 57.5 µM), inactives show at the top dose activity change, negative = inhibition, usual class: inhibitors; 270,000 compounds, 0.007% hits; further: potency means the concentration at half of the fitted maximal effect
#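 The enzyme phosphorylates galactose (100 uM) using ATP (35 uM); inhibition is detected as higher residual ATP, quantified by bioluminescence after 1 h reaction at room temperature, pH 8.0.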
# KAT2A inh = blocks human GCN5L2 histone acetyltransferase; Q92830; Potency, µM (titrated, usually from 58.9 µM), for inactives: at the top dose activity change, negative = inhibition, hits mostly inhibitors; GCN5L2 HAT assay, ThioGlo1 CoA-SH fluorescence; 390,000 compounds, 0.21% hits; further: potency means the concentration at half of the fitted maximal effect
#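 Compounds, pin-transferred from DMSO stocks, meet 20nM GCN5L2 for 15 min before the reaction begins with H3(1-25) peptide (75uM) and acetyl-CoA (70uM). Thiol-reactive ThioGlo1 reports CoA release over 20 min at room temperature.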
# Pin1 inhibitor = inhibitors of human Pin1. Q13526. Pin1 FP peptide displacement, HiFluor488, 10 min. Potency, µM (series often up to 115 µM), for inactives: at the highest dose activity, negative = inhibition, usual class: inhibitors. 390,000 compounds, 0.009% hits; active means well fitted inhibition curve with a large enough effect in the polarisation, with a control signal flat, not every such curve was filed as active; inconclusive means small, poorly fitted or top-dose-only effect, or effect the other way, or a change in a side signal; inactive means no such curve, though single readings can be large or run the other way; the % refers to the polarisation; further: potency means the concentration at half of the fitted maximal effect
# Target sequence (Q13526 whole entry, looked up): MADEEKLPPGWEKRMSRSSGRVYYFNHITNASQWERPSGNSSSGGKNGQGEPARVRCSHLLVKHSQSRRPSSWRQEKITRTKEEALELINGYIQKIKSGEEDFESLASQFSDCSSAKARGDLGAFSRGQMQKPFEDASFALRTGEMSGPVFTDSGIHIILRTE
# rTrxR1 inhibitor = blocks rat thioredoxin reductase 1; O89049; recombinant rTrxR1, NADPH fluorescence consumption, selenite substrate; Potency, µM (highest dose often 114 µM), for inactives: at the highest dose activity change, negative = inhibition, hits mostly inhibitors; 390,000 compounds, 1% hits; AID 588453; further: potency means the concentration at half of the fitted maximal effect; nearly all actives have a fitted effect of over 65% in size
#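 Rat TrxR1 (90 nM in the dispensed reagent) was pre-reduced with 400 uM NADPH for 5 min at room temperature, then incubated with compound for 15 min. After 400 uM selenite was added, NADPH fluorescence (Ex 340/Em 450 nm) was followed for 8 min.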
# Starred values were filed as active, the others as inactive; i = inactive; u = inconclusive; x = no result given; ! = not active in a repeat; [ ] = another dose, or the depositor's remark. Shown are actives, neighbours in structure and some others; about 1.3% of the full set was active somewhere. Unless noted, the call rests on the fitted dose curve; in most records, active means well fitted curve in the direction sought with a large enough effect; inconclusive means small, poorly fitted or top-dose-only effect, or another doubt; inactive means no such curve, though single readings can be large; an effect the other way counts as inactive or inconclusive. On the % scale 0 is the no-effect control and ±100 the full control effect.
SMILES,TrxR1 substrate,Giardia kill,GALK inh,KAT2A inh,Pin1 inhibitor,rTrxR1 inhibitor
COc1ccc(CNC(=O)c2nc(S(=O)(=O)Cc3ccccc3)ncc2Cl)cc1,-4%,-11,-8%,0%,0%,3.2µM*!
COc1cc2c(NC3CCN(C)CC3)nc(N3CCCN(C)CC3)nc2cc1OCC1CCCNC1 (stereo not given),58%,x,x,x,x,32µM*
CCOC(=O)c1ccc(NC2SC(=O)N(Cc3cccc(C(=O)O)c3)C2=O)cc1 (stereo not given),-5%,x,x,-6%,2%,79µM*
CCN(CC)C(=O)N1CCN(/[N+]([O-])=N/Oc2ccc([N+](=O)[O-])cc2[N+](=O)[O-])CC1,-8%,x,x,x,x,22µM*
CC(C)Oc1ccc(C(=O)CCN2CCOCC2)cc1,5%,28,x,x,-11%,3.5µM*
CC(=O)Nc1sc2c(c1-c1cc3ccccc3[nH]1)CCNC2,x,x,x,x,-38%,x
CS(=O)(=O)c1ncc(Cl)c(C(=O)Nc2ccc3ccccc3c2)n1,8%,-16,3%,-7%,4%,13µM*
O=c1[nH]c(Sc2ccc([N+](=O)[O-])cc2[N+](=O)[O-])nc2ccccc12,-5%,-21,x,x,0%,3.2µM*
O=C1C=CC(=O)N1c1cccc2cccnc12,13%,20,x,x,-27%,56µM*
O=S(=O)(c1ccccc1)N1CCN(c2nc(C3CC3)nc3ccccc23)CC1,x,x,x,x,-17%,x
CCOC(=O)COc1ccc(Br)cc1/C=C/c1[nH]c(=O)[nH]c(=O)c1[N+](=O)[O-],0%,-10,-11%,u,-10%,u
Cc1cccc(Cn2ncc3c4sc(C)cc4n(C)c3c2=O)c1,x,x,x,x,2%,x
CCN(Cc1cccs1)c1ncnc2ccc(-c3ccc4c(c3)OCO4)cc12,x,x,x,x,-2%,x
CN(Cc1ccccc1)C(=O)c1nc[nH]c1C(=O)N1CCc2ccccc2C1,1%,-4,x,0%,-2%,40µM*
O=C(O)c1cc(O)c2c(c1)[C@H]([C@H]1c3cc(C(=O)O)cc(O)c3C(=O)c3c(O[C@@H]4O[C@H](CO)[C@@H](O)[C@H](O)[C@H]4O)cccc31)c1cccc(OC3O[C@H](CO)[C@@H](O)[C@H](O)[C@H]3O)c1C2=O (stereo not given in full),-15%,0,x,0.71µM*,0.71µM*,79µM*
O=C(O)c1ccc(-c2ccc(-c3ccccc3)cc2)s1,x,x,0%,-21%,x,x
CC(=O)C1CCN(c2ncc(-c3cccc(N(C)C)c3)s2)CC1,x,x,x,x,-1%,x
CCC(=O)OCCNc1cc(Sc2nccn2C)c2nonc2c1[N+](=O)[O-],-7%,6,-2%,28%,3%,0.28µM*
COc1ccc(NC(=O)C2CCCN(S(=O)(=O)c3ccc(F)cc3)C2)cc1 (stereo not given),0%,x,x,2%,-13%,1%
c1cncc(CNc2ncnc3ccc(-c4ccoc4)cc23)c1,37%,-12,x,28µM*!,10%,12%[57.1 µM]
Cc1cc(C(=O)c2ccccc2)c(NC(=O)CCl)s1,-7%,7,-1%,-8%,6%,20µM*
CCN(CC)/[N+]([O-])=N/Oc1ccc([N+](=O)[O-])cc1[N+](=O)[O-],-11%,x,x,x,x,14µM*
Cc1cc(Nc2c(C)n(C)n(-c3ccccc3)c2=O)n2c(nc3ccccc32)c1C#N,5%,-10,-4%,-1%,-4%,35µM*
COc1ccc(CC(=O)Nc2ccc(S(=O)(=O)N3CCCC3)cc2)c(OC)c1,2%,9,x,-4%,7%,18%
Cc1cccc(N2C(=O)CC(Sc3ccccc3C(=O)O)C2=O)c1 (stereo not given),-3%,10,2%,39%,-10%,56µM*
SMILES,TrxR1 substrate,Giardia kill,GALK inh,KAT2A inh,Pin1 inhibitor,rTrxR1 inhibitor
C#CCOCCOCCOCCNc1nc(N2CCN(C(=O)[C@H](CCCCN)n3cc(CN)nn3)CC2)nc(N2CCN(C(=O)[C@H](CCCCN)n3cc([C@@H](N)[C@H](C)CC)nn3)CC2)n1,12%,u,x,-1%,1%,45µM*
CCOC(=O)c1sc2nc(-c3ccco3)c3c(c2c1N)CC(C)(C)OC3,-6%,-23,1%,-16%,29%,7.9µM*
O=S(=O)(NCCNc1nc(-c2ccco2)nc2ccccc12)c1ccccc1,x,x,x,x,0%,x
Cc1ccc(NC(=O)C2(c3cccs3)CCOCC2)cc1Cl,0%[57.1 µM],x,x,-2%,-2%,15%[57.1 µM]
O=C(Cc1ccccc1)Nc1sc2c(c1C(=O)Nc1ccc(Cl)cc1)CCCC2,-5%,0,x,u,15%,10%
CS(=O)(=O)c1nc(S(=O)(=O)c2ccc(Cl)cc2)c(N2CCC(C(N)=O)CC2)s1,-11%,-2,4%,-4%,-1%,32µM*
CCCn1c(=N)c(C(=O)NC2CCCCC2)cc2c(=O)n3cc(C)ccc3nc21,32%,x,x,-1%,2%,25%
CCN(CC)CCN(C(=O)CCS(=O)(=O)c1ccccc1)c1nc2cc3c(cc2s1)OCO3,-1%,2,-2%,-6%,14%,14µM*
O=Cc1ccc(-c2ccccc2C(=O)O)o1,5%[57.1 µM],-14,0%,u,4%,9%[57.1 µM]
CCOC(=O)c1sc2nc(C3CC3)cc(-c3ccc(F)cc3)c2c1N,41%,10,0%,-17%,-3%,33%
CCc1cc(=O)[nH]c(SCc2nc(-c3cccc(Cl)c3)no2)n1,5%[57.1 µM],x,x,-14%,u,11%[57.1 µM]
CCOc1c2ccc(C(=O)N[C@H](C)C3CCCCC3)cc2nn1CC,56%[57.1 µM],-8,-3%,0.89µM*,-4%,24%[57.1 µM]
O=C(NCCc1ccccc1)c1nnc(CS(=O)(=O)c2ccccc2)o1,9%[57.1 µM],-3,x,4.5µM*,33%,28%[57.1 µM]
COc1cc2nc(N(C)C)nc(NC3CCN(C)CC3)c2cc1OC,42%,x,x,x,x,-30%
COc1cccc(-c2nnc(NC(=O)c3cccc(F)c3)o2)c1,-12%,-1,-2%,-5%,-10%,-31%
COc1ccc(C(=O)c2ccc(Cl)cc2)c2ccccc12,-18%,11,2%,-5%[0.501 µM],2%,14%[57.1 µM]
COc1cccc(NS(=O)(=O)c2ccc(NC(C)=O)cc2)c1,4%,-10,0%,-28%,-1%,8%
COC(=O)c1ccc(OC(=O)c2ccccn2)cc1,0%[57.1 µM],-5,-4%,-8%,-2%,9%[57.1 µM]
CCn1c2ccccc2c2cc(NC(=O)c3coc(=O)c(Br)c3)ccc21,x,x,-2%,-9%,x,x
CC(=O)Nc1cccc(C(=O)/C=C/c2ccc(/C=C/C(=O)c3cccc(NC(C)=O)c3)cc2)c1,x,x,0%,5%,x,x
CCS(=O)(=O)c1c([N+](=O)[O-])ncn1C,3%,-22,1%,5%,11%,0.79µM*
C=Cc1c(C)c2cc3[nH]c(cc4nc(cc5nc(cc1[nH]2)C(C)=C5CCC(=O)O)C(CCC(=O)O)=C4C)c(C)c3C=C,11%[57.1 µM],17,x,-14%,32µM*,5.3µM*!
CCOc1ccc(NC(=O)CSc2nc(N)c(-c3ccccc3)c(=O)[nH]2)cc1,8%,-13,-1%,1%,-4%,17%[57.1 µM]
Fc1ccc(C2=Nc3cccc4cccc(c34)N2)cc1,-4%,25,-1%,11%,1%,u
